In PubChem BioAssay:
Calls of active or inactive are those of the source.

Key:
[1] = compound effects on lung adenocarcinoma cell viability – A549, calcein-AM fluorescence, 48 h, basal, profiling panel (AID 1162); details: higher = more signal
[2] = compound effects on differentiated 3T3-L1 adipocyte viability – cell-based, 3T3-L1 adipocytes, calcein-AM fluorescence, 48 h, basal, profiling panel (AID 1163); details: 3T3-L1 adipocytes viability, higher = more signal
[3] = compound effects on hepatocellular carcinoma cell viability – HepG2, calcein-AM fluorescence, 48 h, basal, profiling panel (AID 1164); details: higher = more signal
[4] = compound effects on multiple myeloma cell viability – MM1S, calcein-AM fluorescence, 48 h, basal, profiling panel (AID 1165); details: higher = more signal;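 also: viability of MM1S multiple myeloma cells under basal unstimulated conditions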
[5] = calcein-AM signal in unstimulated myeloma cells – cell-based, calcein-AM fluorescence, 48 h, PK04 Diversity Set, profiling panel (AID 1166); details: RPMI8226 myeloma viability, higher = more signal;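 also: cells grown under basal conditions without added stimulus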
[6] = JC-1 mitochondrial signal, unstimulated HepG2 cells – cell-based, JC-1 fluorescence, 24 h, 100 nL compound, profiling panel (AID 1167); details: HepG2 mitochondrial potential, higher = more signal
[7] = JC-1 mitochondrial signal, unstimulated adipocytes – cell-based, JC-1 fluorescence, 3T3-L1 adipocytes, 24 h, 100 nL compound, profiling panel (AID 1168); details: JC-1 mitochondrial fluorescence, higher = more signal, called active from +8 up or from −8 down
[8] = JC-1 mitochondrial signal, unstimulated myeloma cells – cell-based, JC-1 fluorescence, RPMI8226, 24 h, 100 nL compound, profiling panel (AID 1169); details: JC-1 mitochondrial potential fluorescence, higher = more signal
[9] = JC-1 mitochondrial signal, unstimulated MM1S myeloma – cell-based, JC-1 fluorescence, 24 h, 100 nL compound, profiling panel (AID 1170); details: MM1S mitochondrial potential, higher = more signal
[10] = resazurin metabolic signal in A549 cells – cell-based, resazurin fluorescence, 24 h, PK04 Diversity Set, profiling panel (AID 1171); details: A549 viability, higher = more signal, called active from +8 up or from −8 down
Also: test concentration not given here.

Row | Compound | z-score [1] | z-score [2] | z-score [3] | z-score [4] | z-score [5] | z-score [6] | z-score [7] | z-score [8] | z-score [9] | z-score [10]
1 | COCCCNC(=O)[C@@]1(CCS(=O)(=O)c2ccccc2)N=C(c2ccc(OCCCO)cc2)O[C@H]1c1ccccc1 | 2.27 | 0.217 | 1.84 | -0.345 | -0.193 | 0.887 | -0.468 (inactive) | 0.243 | 0.508 | 0.486 (inactive)
2 | Cc1ccc(C2CC=C(C(=O)O)CN2S(=O)(=O)c2ccc(C)cc2)cc1 (stereo not given) | -0.789 | 0.171 | -1.04 | -1.07 | -1.65 | -0.0791 | -0.516 (inactive) | -0.187 | -0.296 | -0.716 (inactive)
3 | CO[C@H]1COC(=O)CC=C[C@H](C)[C@@H](NS(=O)(=O)c2ccc(C)cc2)COC(=O)CC=C[C@@H]1C | 0.368 | 0.902 | 0.605 | -0.204 | 0.15 | -0.0318 | -1.58 (inactive) | 0.0791 | -1.17 | -0.0226 (inactive)
4 | C=CCC(OC(C)=O)[C@@H]1[C@@H](N(Cc2cc3ccccc3o2)C(=O)Cc2ccc(F)cc2)c2cc(OCCCO)ccc2N1C(=O)Cc1ccc(OC)cc1 (stereo not given in full) | -0.382 | 0.569 | 0.585 | -0.0962 | 0.228 | 1.16 | -0.0927 (inactive) | 0.774 | -0.208 | 0.331 (inactive)
5 | [N-]=[N+]=NCc1ccccc1[C@@H]1OC(c2ccc(OCCCO)cc2)=N[C@]1(Cc1ccccc1)C(=O)N1CCOCC1 | 0.307 | 0.146 | 1.45 | -1.2 | -0.275 | 0.787 | 1.05 (inactive) | -1.39 | -1.13 | -1.14 (inactive)
6 | COc1ccc(O[C@H]2C=C[C@@H](c3ccccc3)O[C@@H]2COC(=O)CCC(C)=NOC(C)CN2CCCCc3nc(C)c(C)cc32)cc1 (stereo not given in full) | -0.294 | -0.471 | 0.197 | -1.35 | -0.666 | 0.775 | -0.313 (inactive) | -0.508 | -0.903 | 1.61 (inactive)
7 | CCCC[C@@H]1C[C@H]1[C@@H](NS(=O)(=O)c1cccc2cccnc12)c1ccc(-c2ccccc2)cc1 | -1.11 | -1.08 | -0.0369 | 0.252 | 0.0748 | -1.13 | -0.43 (inactive) | -0.214 | -1.49 | 0.239 (inactive)
8 | O=C1C[C@@H](O)[C@@H](O)[C@@H]2[C@@H]3C(=O)N(c4ccc(F)cc4F)C(=O)[C@@H]3CC[C@@H]12 | -0.294 | -0.0367 | 0.644 | -0.701 | -0.709 | -0.56 | -0.597 (inactive) | -0.28 | 0.959 | 0.824 (inactive)
9 | COC(=O)C1=C(C)N(Cc2ccccc2)[C@]23O[C@](C(=O)OC)(C(=O)N2[C@@H]1c1ccccc1)[C@H]1CCOC(=O)[C@H]13 | 0.589 | 0.109 | -0.21 | 0.0449 | -0.808 | 0.74 | 0.642 (inactive) | -0.139 | -0.0135 | 0.516 (inactive)
10 | C=CCNC(=O)[C@H]1[C@@H]2C(=O)O[C@@H](c3ccccc3)[C@@H](c3ccccc3)N2[C@@H](c2ccc(O)cc2)[C@]12C(=O)N(C(=O)OCCOC)c1ccc(C#CC3=CCCCC3)cc12 | -1.1 | 0.537 | -0.444 | -2.53 | -3.23 | -1.47 | -0.777 (inactive) | -0.611 | -0.324 | 0.512 (inactive)
11 | [N-]=[N+]=NCc1ccccc1C[C@]1(C(=O)NCc2ccccc2)N=C(c2ccc(OCCCO)cc2)O[C@H]1c1ccccc1N=[N+]=[N-] | -0.71 | 0.0331 | -1.03 | -2.98 | -4.24 | 0.504 | -0.249 (inactive) | -1.17 | -1.5 | -0.883 (inactive)
12 | CO[C@H]([C@@H](C)[C@H](OC)c1ccccc1)[C@H](C)[C@@H](OC)[C@H](C)C(C)=O | 1.29 | -0.305 | 0.278 | 0.48 | -0.345 | 0.0892 | 1.16 (inactive) | -0.141 | 0.692 | -0.0733 (inactive)
13 | COc1cccc([C@H]2Oc3ccc(OC)cc3C(=NOC(C)CN3CCCc4nc(C)c(C)cc43)[C@@H]2O)c1 (stereo not given in full) | -0.0217 | -0.529 | 0.778 | 0.296 | -0.627 | 0.0313 | -1.29 (inactive) | 0.239 | -0.947 | -0.455 (inactive)
14 | COCCOC(=O)N1C(=O)[C@@]2(c3cc(C#CC4(O)CCCCCC4)ccc31)[C@H](c1ccc(OCCO)cc1)N1[C@H](c3ccccc3)[C@H](c3ccccc3)OC(=O)[C@H]1[C@@H]2C(=O)NC[C@H](O)c1ccccc1 | 0.358 | 1.62 | -0.063 | -1.25 | -1.84 | -1.67 | 0.0493 (inactive) | -0.924 | -1.47 | 0.702 (inactive)
15 | CC(C)CON=C1[C@H]2CCn3c(=O)n(-c4ccccc4)c(=O)n3[C@H]2[C@H](O)[C@@H]2O[C@H]12 | -0.464 | 0.322 | 0.332 | 0.456 | -1.2 | -0.174 | -0.0969 (inactive) | -0.385 | -0.209 | -0.829 (inactive)
16 | C=C(/C(=C/C[C@H](OC(=O)c1ccncc1)c1ccc(OCCO)cc1)c1cnc2ccccc2c1)C(C)C | 1.31 | -0.122 | 0.0253 | -2.75 | -0.294 | 0.92 | -0.69 (inactive) | -0.815 | -0.0967 | 0.58 (inactive)
17 | CCOC(=O)C1=CC[C@H]2C(=O)N(CC)C(=O)[C@@H]12 | -0.148 | 0.0888 | -0.622 | -0.0999 | 0.0317 | -0.342 | -0.362 (inactive) | 0.0877 | -0.517 | 1.17 (inactive)
18 | CCCCCCc1nc(CCCc2cc3c(c(CCCCCC)n2)[Si](C(C)C)(C(C)C)O[C@H]3c2ccccc2)cc2c1[Si](C(C)C)(C(C)C)O[C@H]2c1ccccc1 | 1.4 | -0.352 | -0.17 | -0.374 | -0.966 | 0.903 | 0.774 (inactive) | -0.308 | 0.396 | 1.09 (inactive)
19 | C[C@@H]1CCC2C(=O)N(Cc3ccccc3)C[C@@H](O)CN2[C@H]1c1ccc(Br)cc1 (stereo not given in full) | 0.247 | 0.13 | 0.229 | 0.314 | 0.447 | 0.687 | 0.303 (inactive) | -0.878 | 1.35 | 0.269 (inactive)
20 | Cc1cc(C)c(-c2cc([C@H](C)ON=C3[C@H]4CCn5c(=O)n(-c6ccccc6)c(=O)n5[C@H]4[C@H](O)[C@@H]4O[C@H]34)on2)c(C)c1 | -0.605 | -0.91 | -0.887 | -2.95 | -3.87 | 0.668 | -0.803 (inactive) | -1.24 | -2.39 | -0.776 (inactive)
21 | CCCC[C@@H](O)C1=C(C)C[C@H]2C(=O)N(Cc3ccccc3)C(=O)[C@H]2[C@H]1CO | 0.35 | 0.356 | -0.0592 | -0.0699 | 1.09 | 0.579 | 0.164 (inactive) | -0.0812 | -0.785 | 0.453 (inactive)
22 | COCCOC(=O)N1C(=O)[C@@]2(c3ccccc31)[C@H](C(N)=O)[C@H]1C(=O)O[C@H](c3ccccc3)[C@H](c3ccccc3)N1[C@@H]2c1ccccc1OCCO | -0.421 | 1.59 | -1.42 | -3.2 | -4.53 | -0.728 | 0.633 (inactive) | -1.1 | -0.0748 | -1.54 (inactive)
23 | CC(C)OC(=O)C=C1C[C@@H](c2ccc(C#N)cc2)O[C@@H](c2ccc(C#N)cc2)O1 | -0.301 | 0.538 | -0.0099 | -2.29 | -0.69 | -1.06 | -0.195 (inactive) | -0.462 | -2.22 | 0.199 (inactive)
24 | COCCOC(=O)N1C(=O)[C@@]2(c3cc(C#Cc4ccc(OC)cc4)ccc31)[C@H](C(=O)N1CCN(c3ncccn3)CC1)[C@H]1C(=O)O[C@H](c3ccccc3)[C@H](c3ccccc3)N1[C@@H]2c1ccc(OCCO)cc1 | -0.758 | 0.717 | 0.0264 | -1.01 | 0.581 | 0.331 | 3.91 (inactive) | -0.453 | -0.885 | -0.212 (inactive)
25 | C#CCCCON=C1C[C@@H](O)[C@@H](O)[C@@H]2[C@@H]3C(=O)N([C@@H](C)c4ccccc4)C(=O)[C@@H]3CC[C@H]12 | -0.858 | -0.0991 | -0.106 | 0.348 | -1.39 | 0.359 | 0.114 (inactive) | 0.234 | -0.53 | -0.0314 (inactive)
26 | COC(=O)[C@]1(CO)N=C(c2ccc(OCCCO)cc2)O[C@@H]1c1ccccc1N=[N+]=[N-] | -0.0196 | 0.909 | 0.45 | 0.512 | -0.172 | -0.177 | -0.464 (inactive) | 0.392 | -0.471 | -0.276 (inactive)
27 | CCCNC(=O)[C@@H]1c2ccccc2C(=O)N(Cc2ccccc2Cl)[C@H]1c1ccc(CO)cc1 | 2.5 | 1.42 | 2.37 | -0.138 | 1.23 | 3.3 | 0.0089 (inactive) | 0.325 | 0.661 | 2.06 (inactive)
28 | COC(=O)[C@@H]1CCCN1C(=O)[C@@H](C)CO | 0.0364 | 0.512 | -0.52 | -2.77 | -0.57 | -0.952 | 0.514 (inactive) | -0.157 | -1.32 | -1.14 (inactive)
